For one test, the system named is Klebsiella pneumoniae. Particulars: Concentration 32 ug.mL-1;; ASSAY_TEST Inhibition of Bacterial Growth; detection method Absorption (OD600); MEDIA CAMHB; plate type 384well; NBS; CORNING #3640; time 18 hr.
Another test has as its system Candida albicans. Particulars: Concentration 32 ug.mL-1; ASSAY_TEST Inhibition of Fungal Growth; detection method Absorption (OD530).
The subject of a further test is Cryptococcus neoformans. Particulars: Concentration 32 ug.mL-1; ASSAY_TEST Inhibition of Fungal Growth; detection method Resazurin; Absorption (OD600-OD570); plate type 384well; NBS; CORNING #3640.

Structures are written as SMILES. Entries with a potency or affinity are not part of this list.

Take `COc1ccc(CCn2c(=O)c3sccc3n3c(=O)n(Cc4c(F)cccc4Cl)nc23)cc1OC`: the results for the Inhibition with Klebsiella pneumoniae, with Candida albicans and in the test on Cryptococcus neoformans were 4.92%, -1.61% and -23.43%, respectively.

Take `O=C(Cn1nc2nc(Nc3ccc(F)cc3)ccn2c1=O)N1CCOCC1`: the Inhibition – broadly, the change of the read-out against control, counted positive when it falls – is 14.5% in the test with Klebsiella pneumoniae, 2.63% with Candida albicans and -13.19% in the test with Cryptococcus neoformans.

On to `Cc1cccc(CN(c2ccc(F)cc2)S(=O)(=O)c2ccc3nnc(C)n3c2)c1`, for which the Inhibition is recorded as 6.15% in the test on Klebsiella pneumoniae, 1.93% in the test with Candida albicans and -4.65% with Cryptococcus neoformans.

As to `CCCCOc1ccc(-c2cc3c4nnc(SCC(=O)Nc5ccc(Cl)cc5)n4ccn3n2)cc1`, the Inhibition in the test on Klebsiella pneumoniae is given as 11.84%; with Candida albicans, 2.71%; in the test on Cryptococcus neoformans, -15.55%.

As for `Cc1ccc(NC(=O)Cn2nc3c(Oc4ccccc4Cl)nccn3c2=O)cc1F`, the figures for the Inhibition in the test with Klebsiella pneumoniae, in the test with Candida albicans and in the test with Cryptococcus neoformans were 12.22%, 0.49% and -9.07%, respectively.

For the molecule `CC(C)Cn1c(=O)c2sccc2n2c(=O)n(Cc3ccc(N4CCCC4=O)cc3)nc12`, the values for the Inhibition with Klebsiella pneumoniae, with Candida albicans and in the test on Cryptococcus neoformans were 9.72%, 1.08% and -27.68%, respectively.

For the molecule `COc1cccc(NC(=O)Cn2nc3ccc(-c4ccc(Cl)cc4)nn3c2=O)c1`, the figures for the Inhibition in the test on Klebsiella pneumoniae, in the test on Candida albicans and in the test on Cryptococcus neoformans were 5.27%, 2.11% and -14.88%, respectively.

Consider `COc1ccc(-c2cc3c4nn(CC(=O)Nc5c(C)cc(C)cc5C)c(=O)n4ccn3n2)cc1`, for which the Inhibition with Klebsiella pneumoniae is reported as 6.07%; in the test on Candida albicans, -1.73%; in the test on Cryptococcus neoformans, -15.2%.

For `CCCCc1ccc(NC(=O)Cn2nc3c(N4CCSCC4)nc4ccccc4n3c2=O)cc1`, the Inhibition was 15.26% in the test with Klebsiella pneumoniae, -0.87% with Candida albicans and -24.44% in the test on Cryptococcus neoformans.

On to `Cc1nnc2ccc(S(=O)(=O)N(CC(=O)OC(C)(C)C)c3ccc4c(c3)OCO4)cn12`, for which the Inhibition with Klebsiella pneumoniae is given as 6.34%; in the test on Candida albicans, 5.98%; with Cryptococcus neoformans, -4.94%.

Values taken from ChEMBL document CHEMBL4513146, “CO-ADD screening of Karazin Kharkiv National University (Ukraine) compounds”.
